In PubChem BioAssay AID1961 (Sanford-Burnham Center for Chemical Genomics, 2009):
The campaign covered roughly 290,000 compounds. About 140 (0.048%) were called active. The sample holds actives, similar compounds and a random draw of the others, so the mix is not that of the screen.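 How the source made its calls: active means activation above 40% with more than 50 cells counted in the well; inconclusive means wells holding fewer than 50 cells, flagged as toxic or sparse; inactive means the rest.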

Columns and labels:
[1] = selective activators of receptor GPR55 – imaging, U2OS cells, beta-arrestin-GFP redistribution, primary screen (AID 1961); settings: measured here: cytotoxicity, cells analyzed, at 10 µM;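 further: U2OS osteosarcoma cells stably expressing GPR55 and beta-arrestin-GFP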;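 on activation: plate controls were DMSO negative control for no effect and LPI positive control for full effect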
[2] = molecular target: G-protein coupled receptor 55 (Homo sapiens) (UniProt Q9Y2T6); experiment: as above; settings: at 10 µM, stronger effect = higher value
Chain of G-protein coupled receptor 55 (Homo sapiens) (Q9Y2T6 whole entry, looked up): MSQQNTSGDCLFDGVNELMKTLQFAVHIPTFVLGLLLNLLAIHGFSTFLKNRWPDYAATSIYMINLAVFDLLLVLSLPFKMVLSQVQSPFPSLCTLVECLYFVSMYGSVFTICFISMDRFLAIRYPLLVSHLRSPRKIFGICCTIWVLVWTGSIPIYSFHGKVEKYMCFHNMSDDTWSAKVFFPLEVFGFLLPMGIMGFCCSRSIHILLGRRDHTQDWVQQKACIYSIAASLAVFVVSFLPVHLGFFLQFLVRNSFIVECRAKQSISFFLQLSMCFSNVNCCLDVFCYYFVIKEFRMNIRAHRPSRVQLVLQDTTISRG

| SMILES | cell count [1] [cells] | activation [2] |
| --- | --- | --- |
| CN1/C(=C\C=Nc2ccccc2)C(C)(C)c2ccccc21 | 360 | -0.1% (inactive) |
| N[C@@H](Cc1c[nH]c2ccccc12)c1nnc(SCc2ccc(Cl)cc2)o1 | 304 | 0.1% (inactive) |
| CC(=Nc1ccccc1N)c1c(O)n(C)c(=O)[nH]c1=O | 323 | 0.7% (inactive) |
| CN1/C(=C\C=C2C(=O)NC(=O)NC2=O)C(C)(C)c2ccccc21 | 294 | 0.4% (inactive) |
| CN1/C(=C\C=C2C(=O)NC(=S)NC2=O)C(C)(C)c2ccccc21 | 268 | 57.7% (active) |
